The results in this text go back to ChEMBL document CHEMBL1961873, “Compounds: GSK PKIS; Assays: Nanosyn kinase panel” (2012).

The inhibition is the change of the read-out against control, counted positive when it falls.

Chain of Serine/threonine-protein kinase PAK 3 (Homo sapiens) (O75914 whole entry, looked up): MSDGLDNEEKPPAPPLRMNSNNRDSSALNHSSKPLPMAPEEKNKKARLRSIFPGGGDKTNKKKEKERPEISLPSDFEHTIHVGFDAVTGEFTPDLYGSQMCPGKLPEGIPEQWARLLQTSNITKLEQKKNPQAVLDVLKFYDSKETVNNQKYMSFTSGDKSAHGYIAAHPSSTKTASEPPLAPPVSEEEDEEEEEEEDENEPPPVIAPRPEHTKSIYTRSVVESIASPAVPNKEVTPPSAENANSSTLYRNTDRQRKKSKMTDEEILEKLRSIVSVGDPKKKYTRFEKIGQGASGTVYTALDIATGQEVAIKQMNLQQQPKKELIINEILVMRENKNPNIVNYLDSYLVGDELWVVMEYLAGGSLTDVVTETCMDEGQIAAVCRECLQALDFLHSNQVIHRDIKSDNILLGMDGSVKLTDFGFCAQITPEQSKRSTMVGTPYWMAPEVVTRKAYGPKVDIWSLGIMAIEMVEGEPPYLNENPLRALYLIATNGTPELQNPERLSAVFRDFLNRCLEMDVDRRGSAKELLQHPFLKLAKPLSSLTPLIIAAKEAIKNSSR

The first assay has as its target Serine/threonine-protein kinase PAK 3 (Homo sapiens) (UniProt O75914). To be noted: at 1 µM.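 Further: reported percentage is a mean inhibition value.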
As to `c1ccc(COc2ccc(Nc3ncnc4ccc(-c5ccco5)cc34)cc2)cc1`, the inhibition came to 1.49%.
The same measure, in the same setting: the result for `COc1ccc2c(-c3ccnc(Nc4cccc(OC(F)(F)F)c4)n3)cnn2n1` reads 5.05%; that for `CN1CCC(n2cnc(-c3ccc(F)cc3)c2-c2ccnc(N)n2)CC1`, 1.43%.
On to `COc1ccc(-c2cc(-c3c[nH]nc3-c3ccccn3)ccn2)cc1`, for which the inhibition was 5.49%.
In the case of `Cc1cccc(Nc2ncc(-c3ccccc3)o2)c1`, the inhibition was found to be 5.76%.
Regarding `COC(=O)c1sc(-n2cnc3cc(OC)c(OC)cc32)cc1OCc1ccccc1C(F)(F)F`, the inhibition came to 4.18%.
On to `N#Cc1c(NC(=O)CN2CCOCC2)sc2c1CCCC2`, for which the inhibition came to 4.91%.
Take `COc1ccc(-c2cc3c(N)ncnc3o2)cc1`: the inhibition is -1.01%.
The same measure, in the same setting: the figure for `N#Cc1c(NC(=O)c2ccc(F)cc2)sc2c1CCCC2` is 1.26%.
As to `Cc1ccc2c(-c3ccnc(Nc4ccccc4)n3)c(-c3ccc(F)cc3)nn2n1`, the inhibition was 4.22%.
With `CNC(=O)c1cc(-c2ccc(F)cc2)cc(-c2ccc(S(=O)(=O)N3CCCC3)cc2)c1N`, the inhibition was determined as 5.29%.
For `Cc1ccc(O)cc1Nc1ccnc2cc(-c3ccccn3)ccc12`, the inhibition turned out to be 5%.
As for `CCc1nn2ncccc2c1-c1ccnc(NC2CC2)n1`, the inhibition came out at 3.37%.
Still for that read-out and setting: the figure for `CCCN1CCC(c2ccc(Nc3nc(Nc4cc(F)ccc4C(N)=O)c4cc[nH]c4n3)c(OC)c2)CC1` is 5.21%; for `Fc1ccc(-c2nn3ccccc3c2-c2ccncc2)cc1` it is 1.75%.
For `O=C(O[C@H]1CN[C@H](C#Cc2cc3ncnc(Nc4ccc(Cc5ccccc5)cc4)c3s2)C1)N1CCOCC1`, the inhibition is 2.95%.
For `COc1ccc(-c2nn3ncccc3c2-c2ccnc(Nc3ccc4c(c3)OCCO4)n2)cc1`, the inhibition came to 1.51%.
Same read-out and setting: the result for `CN(C)CCOc1ccc(-c2nc(-c3ccncc3)c(-c3ccc4c(c3)CC/C4=N\O)[nH]2)cc1` reads 4.82%; that for `CCN1CCC(CC(=O)Nc2n[nH]c3nnc(-c4cccc(F)c4F)cc23)CC1`, 1.02%.
As for `COc1cccc(-c2c[nH]c3c(N/N=C/c4ccncc4)ncnc23)c1`, the inhibition stood at 2.84%.
On to `Fc1ccc(-c2nn3ncccc3c2-c2ccnc(Nc3ccc4c(c3)OCCO4)n2)cc1`, for which the inhibition came out at 4.47%.
As to `COc1cc(Nc2nccc(Nc3ccc4c(C)n[nH]c4c3)n2)cc(OC)c1OC`, the inhibition amounted to 5.23%.
With `CC(C)COC(=O)c1ccc2c(c1)/C(=C/Nc1ccc(S(N)(=O)=O)cc1)C(=O)N2`, the inhibition is -0.22%.
Take `NS(=O)(=O)c1ccc(N/N=C2\C(=O)Nc3ccc4ncccc4c32)cc1`: the inhibition was 3.77%.
On to `COc1cc(N2CCN(C(C)C)CC2)ccc1Nc1nc(Nc2ccc(F)cc2C(N)=O)c2cc[nH]c2n1`, for which the inhibition came out at 6.18%.
Consider `CCn1c(-c2nonc2N)nc2c(C#CC(C)(C)O)ncc(OC3CCNCC3)c21`, for which the inhibition amounted to 8.39%.
Regarding `CNC(=O)c1cccc(C#Cc2cncnc2Nc2ccc(OCc3cccc(F)c3)c(Cl)c2)c1`, the inhibition was 0.51%.
Regarding `Fc1cccc(COc2ccc(Nc3ncnc4sc(-c5ccco5)cc34)cc2Cl)c1`, the inhibition turned out to be 3.75%.
As for `c1ccc(-c2nc3n(c2-c2ccc4c(c2)OCO4)CCC3)nc1`, the inhibition was found to be 2.08%.
Regarding `O=S(=O)(CCNCc1ccc(-c2ccc3ncnc(Nc4ccc(OCc5cccc(F)c5)c(Cl)c4)c3c2)o1)c1ccccc1`, the inhibition amounted to 5.75%.
In the case of `COc1cc(/C=N/Nc2ncnc3[nH]ncc23)ccc1O`, the inhibition turned out to be 4.44%.
The same measure, in the same setting: the figure for `CS(=O)(=O)CCNCc1coc(-c2ccc3ncnc(Nc4ccc(OCc5ccccc5)cc4)c3c2)c1` is 3.31%.
On the same count and under the same terms, the result for `COc1cc2c(cc1Nc1nc(Nc3ccsc3C(N)=O)c3cc[nH]c3n1)N(C(=O)CN(C)C)CCC2(C)C` reads 5.85%.

In another assay the target is Serine/threonine-protein kinase PAK 5 (Homo sapiens) (UniProt Q9P286). To be noted: at 0.1 µM.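 Further: values are mean percent inhibition of PAK5 from a kinase inhibitor set screen.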
Chain of Serine/threonine-protein kinase PAK 5 (Homo sapiens) (Q9P286 whole entry, looked up): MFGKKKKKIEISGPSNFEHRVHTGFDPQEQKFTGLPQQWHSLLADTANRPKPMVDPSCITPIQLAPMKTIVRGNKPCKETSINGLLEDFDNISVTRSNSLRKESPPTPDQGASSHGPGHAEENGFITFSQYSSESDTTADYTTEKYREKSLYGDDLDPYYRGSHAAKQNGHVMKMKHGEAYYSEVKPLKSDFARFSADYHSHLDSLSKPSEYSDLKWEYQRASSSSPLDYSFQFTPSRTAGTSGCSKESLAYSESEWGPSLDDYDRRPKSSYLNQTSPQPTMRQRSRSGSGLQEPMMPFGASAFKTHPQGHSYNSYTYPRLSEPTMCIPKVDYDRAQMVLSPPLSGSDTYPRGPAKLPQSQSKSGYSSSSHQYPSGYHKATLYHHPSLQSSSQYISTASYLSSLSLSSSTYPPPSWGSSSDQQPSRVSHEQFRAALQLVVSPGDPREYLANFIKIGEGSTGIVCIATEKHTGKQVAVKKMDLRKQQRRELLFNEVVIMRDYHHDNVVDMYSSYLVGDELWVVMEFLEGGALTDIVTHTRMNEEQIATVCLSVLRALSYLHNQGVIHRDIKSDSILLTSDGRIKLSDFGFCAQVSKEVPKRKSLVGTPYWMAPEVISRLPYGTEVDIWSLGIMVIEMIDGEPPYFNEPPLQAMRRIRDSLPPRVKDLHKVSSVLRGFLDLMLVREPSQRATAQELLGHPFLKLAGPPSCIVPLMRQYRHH
Take `c1ccc(COc2ccc(Nc3ncnc4ccc(-c5ccco5)cc34)cc2)cc1`: the inhibition was -1.27%.
Turning to `COc1ccc2c(-c3ccnc(Nc4cccc(OC(F)(F)F)c4)n3)cnn2n1`, the inhibition came to 8.06%.
Consider `CN1CCC(n2cnc(-c3ccc(F)cc3)c2-c2ccnc(N)n2)CC1`, for which the inhibition was -5.17%.
As to `COc1ccc(-c2cc(-c3c[nH]nc3-c3ccccn3)ccn2)cc1`, the inhibition is 3.54%.
Same read-out and setting: the figure for `Cc1cccc(Nc2ncc(-c3ccccc3)o2)c1` is 1.42%; for `COC(=O)c1sc(-n2cnc3cc(OC)c(OC)cc32)cc1OCc1ccccc1C(F)(F)F` it is -1.22%; for `N#Cc1c(NC(=O)CN2CCOCC2)sc2c1CCCC2` it is 2.38%.
As for `COc1ccc(-c2cc3c(N)ncnc3o2)cc1`, the inhibition is -1.3%.
In the case of `N#Cc1c(NC(=O)c2ccc(F)cc2)sc2c1CCCC2`, the inhibition is -0.93%.
Regarding `Cc1ccc2c(-c3ccnc(Nc4ccccc4)n3)c(-c3ccc(F)cc3)nn2n1`, the inhibition was 8.15%.
The same measure, in the same setting: the figure for `CNC(=O)c1cc(-c2ccc(F)cc2)cc(-c2ccc(S(=O)(=O)N3CCCC3)cc2)c1N` is 2.26%; for `Cc1ccc(O)cc1Nc1ccnc2cc(-c3ccccn3)ccc12` it is 3.23%; for `CCc1nn2ncccc2c1-c1ccnc(NC2CC2)n1` it is -2.62%.
On to `CCCN1CCC(c2ccc(Nc3nc(Nc4cc(F)ccc4C(N)=O)c4cc[nH]c4n3)c(OC)c2)CC1`, for which the inhibition came to 1.36%.
Consider `Fc1ccc(-c2nn3ccccc3c2-c2ccncc2)cc1`, for which the inhibition was -0.38%.
For the compound `O=C(O[C@H]1CN[C@H](C#Cc2cc3ncnc(Nc4ccc(Cc5ccccc5)cc4)c3s2)C1)N1CCOCC1`, the inhibition was determined as 0.53%.
Consider `COc1ccc(-c2nn3ncccc3c2-c2ccnc(Nc3ccc4c(c3)OCCO4)n2)cc1`, for which the inhibition was -2.13%.
As for `CN(C)CCOc1ccc(-c2nc(-c3ccncc3)c(-c3ccc4c(c3)CC/C4=N\O)[nH]2)cc1`, the inhibition came to 7.4%.
Consider `CCN1CCC(CC(=O)Nc2n[nH]c3nnc(-c4cccc(F)c4F)cc23)CC1`, for which the inhibition amounted to 2%.
Consider `COc1cccc(-c2c[nH]c3c(N/N=C/c4ccncc4)ncnc23)c1`, for which the inhibition stood at 0.46%.
As for `Fc1ccc(-c2nn3ncccc3c2-c2ccnc(Nc3ccc4c(c3)OCCO4)n2)cc1`, the inhibition is -1.83%.
As for `COc1cc(Nc2nccc(Nc3ccc4c(C)n[nH]c4c3)n2)cc(OC)c1OC`, the inhibition was found to be 1.57%.
Turning to `CC(C)COC(=O)c1ccc2c(c1)/C(=C/Nc1ccc(S(N)(=O)=O)cc1)C(=O)N2`, the inhibition was -0.7%.
Regarding `NS(=O)(=O)c1ccc(N/N=C2\C(=O)Nc3ccc4ncccc4c32)cc1`, the inhibition was -1.93%.
`COc1cc(N2CCN(C(C)C)CC2)ccc1Nc1nc(Nc2ccc(F)cc2C(N)=O)c2cc[nH]c2n1`: the inhibition worked out at 8.18%.
Same read-out and setting: the figure for `CCn1c(-c2nonc2N)nc2c(C#CC(C)(C)O)ncc(OC3CCNCC3)c21` is 34.6%.
Consider `CNC(=O)c1cccc(C#Cc2cncnc2Nc2ccc(OCc3cccc(F)c3)c(Cl)c2)c1`, for which the inhibition was found to be 7.61%.
For `Fc1cccc(COc2ccc(Nc3ncnc4sc(-c5ccco5)cc34)cc2Cl)c1`, the inhibition came to 2.39%.
On the same count and under the same terms, the figure for `c1ccc(-c2nc3n(c2-c2ccc4c(c2)OCO4)CCC3)nc1` is 3.16%.
Turning to `O=S(=O)(CCNCc1ccc(-c2ccc3ncnc(Nc4ccc(OCc5cccc(F)c5)c(Cl)c4)c3c2)o1)c1ccccc1`, the inhibition came to 4.32%.
Same read-out and setting: the figure for `COc1cc(/C=N/Nc2ncnc3[nH]ncc23)ccc1O` is 10.5%.
On to `CS(=O)(=O)CCNCc1coc(-c2ccc3ncnc(Nc4ccc(OCc5ccccc5)cc4)c3c2)c1`, for which the inhibition was 3.59%.
Turning to `COc1cc2c(cc1Nc1nc(Nc3ccsc3C(N)=O)c3cc[nH]c3n1)N(C(=O)CN(C)C)CCC2(C)C`, the inhibition was -2.38%.
